Results on five compounds are retold here after PubChem BioAssay (NCATS).

Records with an inconclusive call do not appear. The source made the active and inactive calls. Unless noted, the call rests on the fitted dose curve; in most records, active means well fitted inhibition curve with a large enough effect; inconclusive means small, poorly fitted or top-dose-only effect; inactive means flat fitted curve, though single readings scatter.

Experiment [1] in a line: AP1 Signaling Pathway (AID 357; active means well fitted curve in either direction with a large enough effect, not every such curve was filed as active;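 further: ME-180 reporter cells stimulated with EGF at its EC50 level; on the % scale 0 is the no-effect control and ±100 the full control effect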). An outline of the steps: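 Cells are seeded overnight, exposed to compound titrations and an EC50 level of EGF for 5 hours at 37 °C, then loaded with CCF4 dye for 2.5 hours. Beta-lactamase activity under the AP-1 element is read as a blue/green ratio.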
The nature of experiment [2]: NFAT Signaling Pathway (AID 444; active means well fitted curve in either direction with a large enough effect, not every such curve was filed as active;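 further: carbachol stimulus at about its EC50 of 1 µM final; on the % scale 0 is the no-effect control and ±100 the full control effect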). The note with it: Jurkat NFAT-bla M1, carbachol, beta-lactamase ratio, 5 h; at 17.2 µM (top of the series) unless noted. Summed up:
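Jurkat cells carrying an NFAT-driven β-lactamase reporter and co-transfected muscarinic M1 receptor were treated with compound plus carbachol (1 uM final, an EC50 level) for 5 h at 37 °C. CCF4 loading followed for 1 h at RT; 460/530 nm ratio gave %activity.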

A short description of experiment [3]: Stat Signaling Pathway (AID 446; active means well fitted curve in either direction with a large enough effect, not every such curve was filed as active;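 further: ME-180 cervical cancer cells given 40 pM IL-6 alongside compound; SIE-controlled beta-lactamase reporter measured as 460/530 nm FRET emission ratio; on the % scale 0 is the no-effect control and ±100 the full control effect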). An outline of the steps: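 Emission at 460 and 530 nm (excitation 405 nm) reports SIE-controlled beta-lactamase in ME-180 cells. Cells received compound with 40 pM IL-6 for 5 hrs at 37 C; data scaled between 300 pM IL-6 and 125 nM JAK-inhibitor controls.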
In experiment [4] the target is Glucocorticoid receptor (Homo sapiens) (UniProt P04150). In words: GR-EFC Redistribution (AID 451; calls by dose curve; further: potency means the concentration at half of the fitted maximal effect). The note with it: CHO-K1 GR-EFC translocation, beta-gal luminescence, 2 h. An outline of the steps:
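CHO-K1 cells stably expressing nuclear-localized β-gal enzyme acceptor and GR fused C-terminally to the enzyme donor fragment; ligand-driven nuclear translocation restores β-gal by complementation. Compounds titrated up to 46 uM final, 2 h at 37 °C; luminescence read.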

Experiment [5] concerns the target Mitogen-activated protein kinase 10 (Mus musculus) (UniProt Q61831). Kind of experiment: JNK3 AlphaScreen Assay (AID 530; active means well fitted curve in either direction with a large enough effect, not every such curve was filed as active;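 further: kinase came from lysate of stimulated human HepG2 cells; signal reports phosphorylation of biotinylated GST-cJun 1-79 at Ser73 with 10 µM ATP; on the % scale 0 is the no-effect control and ±100 the full control effect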). An outline of the steps: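 Phosphorylation of biotinylated GST-cJun(1-79) at Ser73 is measured by AlphaScreen proximity luminescence. Enzyme is JNK3 in HepG2 lysates activated with interleukin-1beta and tumor necrosis factor alpha; ATP is 10 uM final.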
(In general: Bead proximity is the source of the signal in Alpha formats.)

The target of experiment [6] is 3',5'-cyclic-AMP phosphodiesterase 4B (Homo sapiens) (UniProt Q07343). In words: qHTS Assay for Inhibitors of PDE-IV (AID 607; active means well fitted activation curve with a large enough effect in the main read-out, with a control signal flat, not every such curve was filed as active; further: % of control where 0% means no effect). Summed up: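 The readout is membrane depolarisation from a cAMP-sensing CNG channel, detected with a potential dye at ex 535/em 590. Cells were HEK293-derived (endogenous PDE-IV) at 1000 cells/well, titrated up to 22.9 uM final.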
Chain of 3',5'-cyclic-AMP phosphodiesterase 4B (Homo sapiens) (Q07343 whole entry, looked up): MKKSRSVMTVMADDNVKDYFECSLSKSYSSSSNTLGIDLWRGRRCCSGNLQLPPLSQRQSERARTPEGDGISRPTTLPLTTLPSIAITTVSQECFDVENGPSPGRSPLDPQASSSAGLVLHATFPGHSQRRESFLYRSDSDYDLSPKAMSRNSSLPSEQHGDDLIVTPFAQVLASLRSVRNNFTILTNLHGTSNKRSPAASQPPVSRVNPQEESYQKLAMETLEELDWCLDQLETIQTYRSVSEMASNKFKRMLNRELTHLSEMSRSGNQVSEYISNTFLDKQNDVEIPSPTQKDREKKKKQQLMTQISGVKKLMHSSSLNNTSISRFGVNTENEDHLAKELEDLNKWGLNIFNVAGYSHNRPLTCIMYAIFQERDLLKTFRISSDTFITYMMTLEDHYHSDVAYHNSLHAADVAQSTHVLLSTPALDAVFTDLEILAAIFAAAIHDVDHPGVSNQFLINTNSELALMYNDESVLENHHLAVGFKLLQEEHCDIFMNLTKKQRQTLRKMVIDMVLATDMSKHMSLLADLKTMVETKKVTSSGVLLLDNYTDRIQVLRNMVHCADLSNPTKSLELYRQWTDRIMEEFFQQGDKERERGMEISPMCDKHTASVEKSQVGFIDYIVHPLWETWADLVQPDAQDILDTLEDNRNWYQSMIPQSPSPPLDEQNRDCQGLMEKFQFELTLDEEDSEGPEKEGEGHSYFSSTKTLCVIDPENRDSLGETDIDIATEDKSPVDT
Experiment [7] can be described thus: qHTS Assay for Lipid Storage Modulators (AID 1519; calls by dose curve). Conditions: Drosophila S3 cells, BODIPY lipid droplet/cell ratio, laser cytometry, cells loaded with oleic acid; for activity change, negative = inhibition: at 25.7 µM (top of the series). An outline of the steps:
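Cells seeded at 5,000 per well were treated with compounds over a concentration series and loaded with oleic acid (400 uM, as added). Lipid droplet fluorescence (488 nm excitation, 500-530 nm channel) was read by laser-scanning cytometry and normalized to 20 uM Triacsin C.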
In general terms: Quantitative high-throughput screening tests each substance at several concentrations.

The target in experiment [8] is Ubiquitin carboxyl-terminal hydrolase 1 (Homo sapiens) (UniProt O94782). Kind of experiment: Inhibitors of USP1/UAF1: Pilot qHTS (AID 504865).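 Further: rhodamine fluorescence freed from ubiquitin-rhodamine substrate followed over time; top concentration of the series differs between compounds; on the % scale 0 is the no-effect control and ±100 the full control effect; nearly all actives have a fitted effect of over 35% in size.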 An outline of the steps: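 USP1/UAF1 complex at 1 nM preincubated 15 min at room temperature with compound, then Ub-Rho substrate added at 150 nM final. Fluorescence (480/540 nm) read kinetically in 50 mM HEPES pH 7.8, 0.5 mM EDTA, 1 mM TCEP, 0.1 mg/ml BSA, 0.01% Tween-20.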
Chain of Ubiquitin carboxyl-terminal hydrolase 1 (Homo sapiens) (O94782 whole entry, looked up): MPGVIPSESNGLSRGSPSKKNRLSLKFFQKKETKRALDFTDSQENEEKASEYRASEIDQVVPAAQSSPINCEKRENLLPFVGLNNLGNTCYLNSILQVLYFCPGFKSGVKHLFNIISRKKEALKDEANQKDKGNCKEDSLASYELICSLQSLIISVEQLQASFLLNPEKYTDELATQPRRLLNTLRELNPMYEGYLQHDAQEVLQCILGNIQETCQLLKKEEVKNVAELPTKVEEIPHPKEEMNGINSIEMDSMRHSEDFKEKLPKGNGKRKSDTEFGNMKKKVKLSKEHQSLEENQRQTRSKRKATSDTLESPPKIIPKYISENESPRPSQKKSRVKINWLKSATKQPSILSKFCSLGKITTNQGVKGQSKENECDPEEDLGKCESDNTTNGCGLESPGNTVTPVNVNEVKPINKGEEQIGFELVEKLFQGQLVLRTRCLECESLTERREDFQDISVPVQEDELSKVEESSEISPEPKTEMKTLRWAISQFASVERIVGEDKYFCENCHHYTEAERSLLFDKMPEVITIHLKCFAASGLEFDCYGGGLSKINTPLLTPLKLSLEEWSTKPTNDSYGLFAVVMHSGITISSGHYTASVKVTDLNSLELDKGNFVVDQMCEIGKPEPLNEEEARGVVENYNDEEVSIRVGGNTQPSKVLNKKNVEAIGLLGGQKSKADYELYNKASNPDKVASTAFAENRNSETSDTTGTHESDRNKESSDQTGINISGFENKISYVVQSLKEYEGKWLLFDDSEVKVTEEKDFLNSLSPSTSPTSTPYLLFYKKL

Experiment [9] can be described thus: qHTS profiling for inhibitors of Plasmodium falciparum proliferation (AID 504749).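 Further: 0% = DMSO vehicle and full inhibition = artemisinin control; nearly all actives have a fitted effect of over 60% in size.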 Conditions: P. falciparum in erythrocytes, SYBR Green DNA, 72 h. An outline of the steps:
(§1)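 Quantitative HTS: compounds pinned into medium, infected erythrocytes added (0.3% parasitemia, 2.5% hematocrit), 72 h culture at 37 C under 5% CO2. Saponin/Triton lysis with SYBR Green I, overnight RT, then fluorescence read.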

The subject of experiment [10] is C2A. Described as above. The note with it: P. falciparum in erythrocytes, SYBR Green DNA, 72 h; series mostly up to 12.8 µM. Summed up:
as §1

Experiment [11] deals with CP191. Described as above. The note with it: P. falciparum in erythrocytes, SYBR Green DNA, 72 h; series mostly up to 12.8 µM. Summed up: as §1
Experiment [12] relates to CP217. The description is as above. Conditions: P. falciparum in erythrocytes, SYBR Green DNA, 72 h; series mostly up to 12.8 µM. Summed up: as §1
Experiment [13] concerns CP238. Described as above. Conditions: P. falciparum in erythrocytes, SYBR Green DNA, 72 h; series mostly up to 12.8 µM. Summed up: as §1
In experiment [14] the test system is CP250. The description is as above. Conditions: P. falciparum in erythrocytes, SYBR Green DNA, 72 h; series mostly up to 12.8 µM. Summed up:
as §1

Experiment [15] has as its system CP256. The description is as above. Conditions: P. falciparum in erythrocytes, SYBR Green DNA, 72 h; series mostly up to 12.8 µM. An outline of the steps:
as §1

The subject of experiment [16] is FAB9. The description is as above. The note with it: P. falciparum in erythrocytes, SYBR Green DNA, 72 h; series mostly up to 12.8 µM. Summed up: as §1
In experiment [17] the test system is JCK. Described as above. The note with it: P. falciparum in erythrocytes, SYBR Green DNA, 72 h; series mostly up to 12.8 µM. An outline of the steps:
as §1

For experiment [18], the system named is PC49. The description is as above. The note with it: P. falciparum in erythrocytes, SYBR Green DNA, 72 h; series mostly up to 12.8 µM. An outline of the steps: as §1
Experiment [19] relates to SC27B. The description is as above. Conditions: P. falciparum in erythrocytes, SYBR Green DNA, 72 h; series mostly up to 12.8 µM. Summed up:
as §1

The target of experiment [20] is Glucocorticoid receptor (Homo sapiens) (UniProt P04150). Kind of experiment: GR-GFP Redistribution (AID 450;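 active means compounds whose dose series gives a full or clear partial fitted curve of increased nuclear translocation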; further: potency means the concentration at half of the fitted maximal effect). The note with it: U2OS GR-GFP nuclear translocation, laser cytometry, 2 h.
Chain of Glucocorticoid receptor (Homo sapiens) (P04150 whole entry, looked up, the tested form may be a part): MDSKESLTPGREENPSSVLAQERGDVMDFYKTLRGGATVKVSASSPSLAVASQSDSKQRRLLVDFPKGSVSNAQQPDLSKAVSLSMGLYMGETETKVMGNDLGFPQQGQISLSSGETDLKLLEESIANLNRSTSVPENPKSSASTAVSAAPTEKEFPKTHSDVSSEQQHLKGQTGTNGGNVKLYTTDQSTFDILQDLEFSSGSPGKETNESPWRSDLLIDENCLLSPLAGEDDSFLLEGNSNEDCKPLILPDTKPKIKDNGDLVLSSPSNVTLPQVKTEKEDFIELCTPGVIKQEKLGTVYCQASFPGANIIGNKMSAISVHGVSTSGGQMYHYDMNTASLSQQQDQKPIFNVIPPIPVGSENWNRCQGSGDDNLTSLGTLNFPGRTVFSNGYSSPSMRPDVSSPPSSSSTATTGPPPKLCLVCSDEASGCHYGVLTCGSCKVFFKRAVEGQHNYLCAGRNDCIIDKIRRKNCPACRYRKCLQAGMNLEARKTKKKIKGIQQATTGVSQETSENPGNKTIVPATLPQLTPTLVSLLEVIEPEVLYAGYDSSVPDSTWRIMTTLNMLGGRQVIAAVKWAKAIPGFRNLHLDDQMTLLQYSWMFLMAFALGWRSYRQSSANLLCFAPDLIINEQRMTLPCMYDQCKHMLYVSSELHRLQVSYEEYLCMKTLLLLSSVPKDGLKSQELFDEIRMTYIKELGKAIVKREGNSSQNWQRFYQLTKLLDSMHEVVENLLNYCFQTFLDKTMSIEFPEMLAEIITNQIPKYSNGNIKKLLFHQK
Where [21] appears, read: measured here: cell count channel max response.
The mark [22] stands for this setting: measured here: lipid channel max response.
Where [23] appears, read: at 12.8 µM (top of the series), parasite line A.

For `C[C@@H]1O[C@H](O[C@@H]2\C=C/C=C\C=C/C=C\C[C@H](C)OC(=O)/C=C\[C@H]3O[C@@H]3C[C@H](O)C[C@]3(O)C[C@@H](O)[C@@H](C(=O)O)[C@H](C2)O3)[C@@H](O)[C@H](N)[C@@H]1O` (stereo in doubt), the compound was classed as inactive in [1], in experiment [3] and in [6]. For the same compound, the figures for the activity change, negative = inhibition in [2] and in experiment [7] were -3.9% (inactive) and 2.21% (inactive), respectively. Besides, the Potency in [4] is > 20.6 µM (inactive). Moreover, the Potency entry in experiment [5], in [8], in experiment [10], in [11], in experiment [12] and in experiment [13] was “inactive” each time. The Potency entry in experiment [14], in experiment [15], in [16], in experiment [17], in experiment [18] and in [19] was “inactive” each time. Besides, the max response in experiment [7] (setting [21]) is -4.86%; in experiment [7] (setting [22]), 0.155%. Besides, the activity, negative = inhibition in experiment [9] (at 28.7 µM (top of the series), parasite line A) was 9.05% (inactive); in experiment [9] (at 28.7 µM (top of the series), parasite line B), 8% (inactive).
On to `NS(=O)(=O)c1cc2c(cc1C(F)(F)F)N[C@H](Cc1ccccc1)NS2(=O)=O`, for which the outcome in experiment [1], in experiment [3] and in [6] was inactive. The activity change, negative = inhibition in experiment [2] is 17.7% (inactive); in [7] it was 1.42% (inactive). In addition, the Potency entry in [5], in experiment [10], in [11], in experiment [12], in experiment [13] and in [14] was “inactive” throughout. Also, the Potency result in [15], in experiment [16], in experiment [17], in experiment [18] and in [19] was “inactive” each time. The max response in experiment [7] (setting [21]) was -8.69%; in [7] (setting [22]) it was -8.81%. In experiment [9] (setting [23]), the activity, negative = inhibition was -1.91% (inactive).
Consider `NC[C@@H]1O[C@@H](O[C@H]2[C@H](O)[C@H](O[C@@H]3O[C@H](CO)[C@@H](O)[C@H](N)[C@@H]3O)[C@@H](N)C[C@H]2N)[C@H](N)C[C@@H]1O`, for which the call in experiment [1], in experiment [3] and in experiment [6] was inactive. For the same compound, the figures for the activity change, negative = inhibition in [2] and in experiment [7] were -7.92% (inactive) and -2.29% (inactive), respectively. Also, the Potency result in experiment [5], in experiment [10], in experiment [11], in experiment [12], in experiment [13] and in experiment [14] was “inactive” each time. Also, the Potency result in [15], in experiment [16], in experiment [17], in experiment [18] and in [19] was “inactive” in each case. In addition, the max response in [7] (setting [21]) is -4.83%; in experiment [7] (setting [22]), -6.77%. For the same compound, the activity, negative = inhibition in [9] (setting [23]) was 9.72% (inactive); in experiment [9] (at 12.8 µM (top of the series), parasite line B) it was 18.7% (inactive).
Take `C[C@@H]1C(=O)O[C@@H]2C[C@]34[C@H]5C[C@@H](C(C)(C)C)[C@@]36[C@@H](OC(=O)[C@@H]6O)O[C@@]4(C(=O)O5)[C@@]12O`: the compound was called inactive in experiment [1], in experiment [3] and in experiment [6]. Also, the activity change, negative = inhibition in experiment [2] is 0.0686% (inactive); in experiment [7] it was -0.102% (inactive). Also, the Potency in experiment [4] is > 20.6 µM (inactive). Further, the Potency entry in experiment [5] and in [8] was “inactive” each time. The max response was -9.92% in [7] (setting [21]) and -6.41% in experiment [7] (setting [22]).
Take `Cc1ccccc1OC[C@H](O)CO`: the outcome in experiment [1], in experiment [3] and in [6] was inactive. In addition, the activity change, negative = inhibition in [2] is 11.2% (inactive); in experiment [7], -0.676% (inactive). The Potency in experiment [20] was > 20.6 µM (inactive). Moreover, the Potency result in [5] and in experiment [8] was “inactive” in each case. In addition, the max response in experiment [7] (setting [21]) is -3.4%; in experiment [7] (setting [22]), -5.46%.
